Test results as given in PubChem BioAssay AID1159580 (chemical genetic matrix, 2015).
Hit rate of the full screen: of about 5,500 compounds, about 2,000 (36%) were called active. About 18% were inconclusive and are not listed. Cut-off read from the data, not from the text of the source: active = normalized growth mostly below about 0.91 (no sharp cut-off); inconclusive = no clear call, values can overlap the other calls; inactive = mostly above about 0.92. This is one part of the list.

Experiment: chemical genetic growth profiling, strain panel (AID 1159580);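 note: tested at 20 µM; growth read once vehicle control cultures reached saturation at 30 °C; 1 = growth at the plate median or of vehicle wells; lower values mean less growth of the strain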
Details: growth OD

Measured: normalized growth

Clc1ccc(COC(Cn2ccnc2)c2ccc(Cl)cc2Cl)cc1 (stereo unspecified)
active: S. cerevisiae deletion strains, locus YJR066W, strain TOR1, hits give low values 0.00125 | S. cerevisiae deletion strains, locus YJR075W, strain HOC1, hits give low values 0.0611 | S. cerevisiae deletion strains, locus YKL009W, strain mrt4, hits give low values 0.0921 | S. cerevisiae deletion strains, locus YKL068W, hits give low values 0.0732 | S. cerevisiae deletion strains, locus YKL085W, strain MDH1 (second series), hits give low values 0.0674 | S. cerevisiae deletion strains, locus YKL085W, strain MDH1, hits give low values 0.0674 | S. cerevisiae deletion strains, locus YKL160W, strain elf1, hits give low values 0.0682 | S. cerevisiae deletion strains, locus YKL190W, strain CNB1, hits give low values 0.0459 | S. cerevisiae deletion strains, locus YKR001C, strain vps1, hits give low values 0.0628 | S. cerevisiae deletion strains, locus YKR026C, strain gcn3, hits give low values 0.0617 | S. cerevisiae deletion strains, locus YKR091W, strain srl3, hits give low values 0.0578 | S. cerevisiae deletion strains, locus YLL001W, strain dnm1, hits give low values 0.0616 | S. cerevisiae deletion strains, locus YLL026W, hits give low values 0.0557 | S. cerevisiae deletion strains, locus YLL041C, strain sdh2, hits give low values 0.0556 | S. cerevisiae deletion strains, locus YLR027C, strain aat2, hits give low values 0.0535 | S. cerevisiae deletion strains, locus YLR039C, strain RIC1, hits give low values 0.0808 | S. cerevisiae deletion strains, locus YLR058C, strain SHM2, hits give low values 0.0475 | S. cerevisiae deletion strains, locus YLR102C, strain apc9, hits give low values 0.0627 | S. cerevisiae deletion strains, locus YLR113W, strain HOG1, hits give low values 0.128 | S. cerevisiae deletion strains, locus YLR221C, strain rsa3, hits give low values 0.0566 | S. cerevisiae deletion strains, locus YLR258W, strain gsy2, hits give low values 0.0569 | S. cerevisiae deletion strains, locus YLR262C, strain YPT6 (second series), hits give low values 0.0789 | S. cerevisiae deletion strains, locus YLR262C, strain YPT6, hits give low values 0.112 | S. cerevisiae deletion strains, locus YLR268W, strain sec22, hits give low values 0.0635 | S. cerevisiae deletion strains, locus YLR320W, strain mms22, hits give low values 0.139 | S. cerevisiae deletion strains, locus YLR330W, strain CHS5, hits give low values 0.0517 | S. cerevisiae deletion strains, locus YLR342W, strain FKS1 (second series), hits give low values 0.0624 | S. cerevisiae deletion strains, locus YLR342W, strain FKS1, hits give low values 0.0696 | S. cerevisiae deletion strains, locus YLR357W, strain rsc2, hits give low values 0.121 | S. cerevisiae deletion strains, locus YLR370C, strain arc18, hits give low values 0.0609 | S. cerevisiae deletion strains, locus YLR371W, strain rom2, hits give low values 0.0612 | S. cerevisiae deletion strains, locus YLR384C, strain iki3, hits give low values 0.0595 | S. cerevisiae deletion strains, locus YLR418C, strain cdc73, hits give low values 0.089 | S. cerevisiae deletion strains, locus YML016C, strain PPZ1, hits give low values 0.046 | S. cerevisiae deletion strains, locus YML032C, strain rad52, hits give low values 0.0629 | S. cerevisiae deletion strains, locus YML120C, strain ndi1, hits give low values 0.0559 | S. cerevisiae deletion strains, locus YML124C, strain tub3, hits give low values 0.06 | S. cerevisiae deletion strains, locus YMR058W, strain fet3, hits give low values 0.0614 | S. cerevisiae deletion strains, locus YMR078C, strain ctf18, hits give low values 0.0711 | S. cerevisiae deletion strains, locus YMR125W, strain sto1, hits give low values 0.0771 | S. cerevisiae deletion strains, locus YMR129W, hits give low values 0.0559 | S. cerevisiae deletion strains, locus YMR205C, strain PFK2, hits give low values 0.0917 | S. cerevisiae deletion strains, locus YMR223W, strain ubp8, hits give low values 0.0593 | S. cerevisiae deletion strains, locus YMR231W, strain pep5, hits give low values 0.125 | S. cerevisiae deletion strains, locus YMR263W, strain SAP30, hits give low values 0.055 | S. cerevisiae deletion strains, locus YMR307W, strain GAS1, hits give low values 0.123 | S. cerevisiae deletion strains, locus YNL067W, strain RPL9B, hits give low values 0.0483 | S. cerevisiae deletion strains, locus YNL071W, strain lat1, hits give low values 0.0586 | S. cerevisiae deletion strains, locus YNL128W, strain TEP1, hits give low values 0.0622 | S. cerevisiae deletion strains, locus YNL153C, strain GIM3, hits give low values 0.0497 | S. cerevisiae deletion strains, locus YNL183C, strain NPR1, hits give low values -0.00516 | S. cerevisiae deletion strains, locus YNL209W, strain ssb2, hits give low values 0.0633 | S. cerevisiae deletion strains, locus YNL233W, strain BNI4, hits give low values 0.0542 | S. cerevisiae deletion strains, locus YNL248C, strain rpa49, hits give low values 0.0786 | S. cerevisiae deletion strains, locus YNL250W, strain rad50, hits give low values 0.0799 | S. cerevisiae deletion strains, locus YNL271C, strain bni1, hits give low values 0.0793 | S. cerevisiae deletion strains, locus YNL298W, strain CLA4, hits give low values 0.0698 | S. cerevisiae deletion strains, locus YNL307C, strain MCK1, hits give low values 0.0676 | S. cerevisiae deletion strains, locus YNL322C, strain KRE1 (second series), hits give low values 0.067 | S. cerevisiae deletion strains, locus YNR049C, strain mso1, hits give low values 0.0571 | S. cerevisiae deletion strains, locus YNR052C, strain pop2, hits give low values 0.0609 | S. cerevisiae deletion strains, locus YOL006C, strain TOP1, hits give low values 0.104 | S. cerevisiae deletion strains, locus YOL012C, strain htz1 0.142 | S. cerevisiae deletion strains, locus YOL147C, strain pex11, hits give low values 0.0571 | S. cerevisiae deletion strains, locus YOR001W, strain rrp6, hits give low values 0.0678 | S. cerevisiae deletion strains, locus YOR061W, strain CKA2, hits give low values 0.0453 | S. cerevisiae deletion strains, locus YOR069W, strain VPS5, hits give low values 0.0468 | S. cerevisiae deletion strains, locus YOR070C, strain gyp1, hits give low values 0.0583 | S. cerevisiae deletion strains, locus YOR080W, strain dia2, hits give low values 0.0655 | S. cerevisiae deletion strains, locus YOR083W, strain WHI5, hits give low values 0.0646 | S. cerevisiae deletion strains, locus YOR106W, strain vam3, hits give low values 0.0717 | S. cerevisiae deletion strains, locus YOR136W, strain idh2, hits give low values 0.0693 | S. cerevisiae deletion strains, locus YOR144C, strain elg1, hits give low values 0.0562 | S. cerevisiae deletion strains, locus YOR184W, strain ser1, hits give low values 0.0649 | S. cerevisiae deletion strains, locus YOR231W, strain MKK1, hits give low values 0.119 | S. cerevisiae deletion strains, locus YOR265W, strain rbl2, hits give low values 0.0574 | S. cerevisiae deletion strains, locus YOR270C, strain vph1, hits give low values 0.104 | S. cerevisiae deletion strains, locus YOR290C, strain snf2, hits give low values 0.0649 | S. cerevisiae deletion strains, locus YOR316C, strain cot1, hits give low values 0.0595 | S. cerevisiae deletion strains, locus YPL051W, strain arl3, hits give low values 0.0626 | S. cerevisiae deletion strains, locus YPL078C, strain atp4, hits give low values 0.0787 | S. cerevisiae deletion strains, locus YPL106C, strain sse1, hits give low values 0.0958 | S. cerevisiae deletion strains, locus YPL240C, strain hsp82, hits give low values 0.0557 | S. cerevisiae deletion strains, locus YPL241C, strain CIN2, hits give low values 0.0472 | S. cerevisiae deletion strains, locus YPL256C, strain CLN2, hits give low values 0.127 | S. cerevisiae deletion strains, locus YPR119W, strain clb2, hits give low values 0.062 | S. cerevisiae deletion strains, locus YPR141C, strain kar3, hits give low values 0.0789 | S. cerevisiae deletion strains, locus YPR163C, strain tif3, hits give low values 0.0707 | S. cerevisiae deletion strains, locus YPR167C, strain met16, hits give low values 0.0615 | S. cerevisiae deletion strains, strain wtn01, hits give low values 0.0584 | S. cerevisiae strains, strain wild type, hits give low values 0.0556
